KB-V1 MDR tox – KB-V1 MDR subline cytotoxicity. KB-V1 MDR cells viability, CellTiter-Glo, 72 h. Potency, µM (highest dose often 46.1 µM), hits mostly cytotoxic. 400,000 compounds, 3.4% hits; also: % is scaled to controls: 0 for no effect and ±100 for the full control effect; nearly all actives have a fitted effect of over 60% in size
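Compound-treated KB-V1 multidrug-resistant cells, 72 h, 37 degrees C; viability by CellTiter-Glo. Fitted qHTS curves give the values.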
KB-3-1 cytotox – KB-3-1 parental cell cytotoxicity | 400,000 compounds, 1.4% hits | AID 1347075 | KB-3-1 viability, CellTiter-Glo ATP luminescence, 72 h | Potency, µM (highest dose often 46.1 µM), hits mostly cytotoxic; also: % is scaled to controls: 0 for no effect and ±100 for the full control effect; nearly all actives have a fitted effect of over 60% in size
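Here the drug-naive KB-3-1 line serves as comparator for MDR sub-line selectivity; cells received compound titrations, 72 h at 37 °C, then CellTiter-Glo readout.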
ELG1 repair inh – ELG1-dependent DNA repair inhibition; HEK293T ELG1-luciferase reporter, luminescence, 16 h; DNA damage induced by 5-fluorouridine; Potency, µM (highest dose often 46.1 µM), for the others: at the top dose activity change, negative = inhibition, actives largely listed as inhibitors; 330,000 compounds, 2.3% hits; also: % is scaled to controls: 0 for no effect and ±100 for the full control effect; nearly all actives have a fitted effect of over 55% in size
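Luminescence from the luciferase reporter, measured 30 min after ONE-Glo reagent at room temperature, was the read-out. Beforehand, 2,000 cells per well were exposed for 16 hr at 37 °C to 5-fluorouridine together with compound or vehicle.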
SW480 rereplic – DNA re-replication induction in SW480 cells; 340,000 compounds, 1.8% hits; SW480 DNA re-replication, Hoechst DNA content imaging, 48 h; Potency, µM (top dose mostly 46.1 µM), without a hit: at the highest dose re-replication activation, hits mostly activators; also: % of control where 0% means no effect; nearly all actives have a fitted effect of over 55% in size
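DNA re-replication was detected as more nuclei of elevated Hoechst intensity after 48 hr exposure to compound (23 nL pinned per well of 250 cells).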
MCF10A rereplic – DNA re-replication induction in MCF 10a cells | MCF 10A DNA re-replication, Hoechst nuclear intensity, 48 h | Potency, µM (series often up to 46.1 µM), inactives show at the top dose activity, positive = re-replication, hits mostly activators | 350,000 compounds, 2.9% hits; also: % of control where 0% means no effect; nearly all actives have a fitted effect of over 50% in size
An asterisk follows results filed as active; i = inactive; ? = inconclusive; · = not tested or not shown. A selection: hits, their analogues and other compounds. The true share with any hit is near 8.2%. Calls follow the shape of the dose curve; as a rule, active = well fitted curve in the direction sought with a large enough effect; inconclusive = small, poorly fitted or top-dose-only effect, or another doubt; inactive = no such curve, though single readings can be large; an effect the other way counts as inactive or inconclusive. Potency is read from the fitted curve at half-maximal effect.

SMILES	KB-V1 MDR tox	KB-3-1 cytotox	ELG1 repair inh	SW480 rereplic	MCF10A rereplic
CCOC(=O)c1c(NC(=O)CSc2nncs2)sc(C)c1-c1ccccc1	7.3µM*	?	?	8%	7.3µM*
CCOC(=O)c1ccc(N2C(=O)c3n[nH]c(-c4ccco4)c3C2c2cccc([N+](=O)[O-])c2)cc1 (centres undefined)	18µM*	?	18µM*	16%	?
Cc1cn(CC(=O)NCc2ccc(N(C)C)cc2)c(=O)[nH]c1=O	i	i	·	-22%	?
CC1Cc2ccccc2N1C(=O)c1cc2sccc2n1Cc1ccc(F)cc1 (centres undefined)	21µM*	?	-5%	?	?
O=C(NC(c1ccco1)c1cc(Cl)c2cccnc2c1O)c1ccsc1 (centres undefined)	i	?	·	·	·
COC(=O)c1sc2cccc(F)c2c1S(=O)(=O)Nc1ccc(C)cc1Cl	i	i	·	·	·
CC(C)[C@@H]1CC[C@@H](C)C[C@H]1OC(=O)C[n+]1cc(-c2ccc(Cl)cc2)n2c1CCCCC2	i	?	21µM*	?	?
CCCCn1nc(C(=O)NCC(c2cccs2)N2CCOCC2)c2ccccc2c1=O (centres undefined)	?	?	18µM*	-36%	7%
Cn1cnc(S(=O)(=O)N2CCCCC2c2cc(C(=O)Nc3cccc(C#N)c3)no2)c1 (centres undefined)	i	i	·	·	·
O=[N+]([O-])c1ccc(CN2[C@H](COCc3ccccc3)[C@@H](N3CCCC3)CS2(=O)=O)cc1	i	i	·	·	·
COc1cc(NC(=O)CN2CCN(C(=O)c3ccco3)CC2)c(C)cc1[N+](=O)[O-]	i	i	·	·	·
FC(F)(F)c1nnc2c(Sc3ccccc3)nc3ccccc3n12	?	12µM*	?	?	?
COc1ccc(NC(=O)Cn2nc(C)c3c(C)n(-c4ccccc4)nc3c2=O)cc1OC	?	i	·	·	·
COc1ccc(-c2cc(C(F)F)n3ncc(C(=O)NCC4CCCO4)c3n2)cc1 (centres undefined)	i	i	2.1µM*	?	?
CC(C)CC(=O)Nc1ccc(Oc2ccc3c(c2)C(=O)NC3=O)cc1	i	i	-2%	-2%	0%
Cc1ccc(C(=O)C(C(=O)/C=C/c2ccccc2)=C2SCCCS2)cc1	i	8.2µM*	18µM*	?	21µM*
COC(=O)c1cccc(CC2(C)C(=O)Nc3cc(-c4ccccc4Cl)ccc32)c1 (centres undefined)	?	i	·	·	·
CC(=O)Nc1ccc(-c2csc(N/N=C(/C)c3ccccc3)n2)cc1	i	i	21µM*	-2%	11%
Cc1ccc(/C=C/C(=O)OCC(=O)NC(=O)NCc2ccco2)cc1	i	i	-4%	-1%	-3%
Cc1ccc2oc(Nc3nc(-c4ccccc4)cc(=O)[nH]3)nc2c1	?	?	?	?	21µM*
c1ccc(Cc2nnc3sc(-c4ccccn4)nn23)cc1	16µM*	?	9%	-4%	1%
COc1ccc(/C=N/n2c(SC)nnc2-c2ccccc2)cc1C	18µM*	?	·	7.3µM*	18µM*
N#C/C(=N\Nc1ccccc1Cl)C(=O)c1ccccc1	?	15µM*	6%	-2%	14%
C=CCN(c1ccc(OC)cc1)S(=O)(=O)c1ccc(Cl)c(C(=O)OCC(=O)c2c(N)n(C)c(=O)n(C)c2=O)c1	16µM*	i	·	-7%	15%
Cc1cc(NC(=O)COC(=O)c2ccc([N+](=O)[O-])cc2Cl)no1	i	i	5%	3%	-6%
SMILES	KB-V1 MDR tox	KB-3-1 cytotox	ELG1 repair inh	SW480 rereplic	MCF10A rereplic
COc1cccc(CC(=O)Nc2ccc3nc(C)sc3c2)c1	?	i	?	9.2µM*	-9%
Cc1ccccc1NS(=O)(=O)c1cc(C(=O)NCCSC2CCCCC2)ccc1C	?	i	?	-3%	0%
COc1ccc(Nc2ncc(C(=O)Nc3ccc(F)cc3F)c3ccccc23)cc1	?	i	·	·	·
c1ccc(-c2noc(-c3ccno3)n2)nc1	i	i	?	1%	-2%
c1ccc(-n2nnc3c(N4CCOCC4)ncnc32)cc1	16µM*	?	?	-9%	?
COc1cc(NCCCn2ccc(NC(=O)OCc3ccccc3)nc2=O)cc(OC)c1OC	i	i	·	-5%	-3%
Cc1ccc(Cn2ccc(NC(=O)c3noc4c3CCCCC4)n2)cc1	5.2µM*	?	-4%	5%	18%
Cc1ccccc1NS(=O)(=O)c1ccc(C(=O)NCc2ccccc2CN2CCCC2)cc1	?	i	·	·	·
CCOC(=O)C1CCN(C(=O)c2c(C)oc3c2C(=O)c2ccccc2C3=O)CC1	18µM*	?	?	12µM*	?
CN(c1ccc(F)cc1)S(=O)(=O)N1CCCC(C(=O)NCCc2ccccc2)C1 (centres undefined)	i	i	·	·	·
CC(=O)NN1C(=O)/C(=C\c2ccc(Cl)cc2)SC1=S	i	i	8%	-6%	25%
Cc1ccc([C@H]2C[C@@H](n3cc(C4CC4)nn3)[C@H](O)CN2CC2CCCCC2)cc1	?	21µM*	·	·	·
CC1CC(C)C(=O)C(C(CC2CC(=O)NC(=O)C2)OC(=O)CC(=O)c2ccccc2)C1 (centres undefined)	?	2.6µM*	·	11%	?
CC1CC(C)CN(c2nc3c(c(=O)[nH]c(=O)n3C)n2CCCSc2nc3ccccc3s2)C1 (centres undefined)	4.1µM*	i	·	-7%	-2%
C/C(=N\Nc1nc2ccc(Cl)cc2o1)c1ccccc1	i	i	?	-14%	5%
COC(=O)CC(=O)CSc1nc2c(cc1C#N)CCCCC2	i	i	?	-9%	?
CC1CCCC(C)N1C(=O)COC(=O)c1cccs1 (centres undefined)	?	i	?	15%	7%
O=C(CNC(=O)OCc1ccccc1)Nc1ccc(F)cc1	?	i	7%	-11%	3%
CCOC(=O)C1CCCN(C(=O)c2cc(C)oc2C)CC1 (centres undefined)	i	i	·	·	·
COc1ccc(C(CC(=O)Nc2ccc(F)c(Cl)c2)N2Cc3ccccc3C2=O)cc1OC (centres undefined)	18µM*	i	·	·	·
COCc1cc(=O)[nH]c(Nc2nc(C)c3ccccc3n2)n1	21µM*	?	-27%	?	?
Cc1cccc(N2CCN(C(=O)c3ccc4ncsc4c3)CC2)c1C	?	4.6µM*	20%	10µM*	9.2µM*
N/C(=N\N=C\c1ccnc2ccccc12)SC1CC(=O)N(c2ccc(Br)cc2)C1=O (centres undefined)	i	i	0%	0%	7.3µM*
COc1ccc(S(=O)(=O)N(CCc2ccccc2)CC(=O)N/N=C/c2ccc3c(c2)OCO3)cc1	4.6µM*	?	16µM*	?	1%
